The values that follow come from PubChem BioAssay (EPA / NIEHS).

Each structure is given as a SMILES string. Activity calls are given as the source filed them. The calls were made as follows: active = hit-call score of the fitted dose curve at least 0.9, where 1 is the maximum; inactive = score below 0.9.

Read-out in the experiment: TIMP1, TIMP1 (gene 7076)
Put plainly: LTEA_HepaRG_TIMP1: Life Technologies and Expression Analysis (LTEA) Assay for TIMP1 using HepaRG (AID 2283534).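 As to outcome: TaqMan qRT-PCR signal normalized to ACTB GAPDH and POLR2A housekeeping genes.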 The conditions noted are these: mRNA level, 48 h; actives raise or lower the signal. How it is done: LTEA_HepaRG is a cell based, multiplexed-readout assay that uses HepaRG, a human liver cell line, with measurements taken at 48 hours after chemical dosing on a 96-well plate.LTEA_HepaRG_TIMP1 is one of 102 assay component(s) measured in the LTEA HepaRG cell culture assay. It is a marker of Cell proliferation, survival, death.Data from the assay component LTEA_HepaRG_TIMP1 was analyzed into 1 endpoint. This assay endpoint, LTEA_HepaRG_TIMP1, was analyzed with bidirectional fitting relative to DMSO as the negative control and baseline of activity. Using a type of inducible reporter, measures of mRNA induction for gain or loss-of-signal activity can be used to understand regulation of transcription factor activity. To generalize the intended target to other relatable targets, this assay endpoint is annotated to the protease inhibitor intended target family, where the subfamily is metalloproteinase inhibitor.
A total of 1060 chemcials from the ToxCast library were tested in eight-point concentration-response experiments. Cell culture and cytotoxicity assays were conducted at Thermo Fisher Scientific's Custom Services facility (Madison, WI). A single lot of human HepaRG cells (Thermo Fisher Scientific, Frederick, MD) was used for the cell culture experiments. 96-well format collagen type I coated plates of human HepaRG cells were prepared using established methods. Briefly, cryopreserved HepaRG cells were thawed, plated at a density of approximately 100,000 cells/well in HepaRG Thaw, Plate, and General Purpose media (HPRG770, Thermo Fisher Scientific), and incubated for 48 hours. 0.5% DMSO was selected as vehicle control to balance the requisite need of DMSO in HepaRG cultures to maintain differentiation (for example, baseline metabolism, proportions of hepatocytes vs. cholangiocytes), while enabling further hepatic receptor pathway activation (for example, PXR and CAR) in response to chemical exposure. 48 hours after plating, the culture medium was replaced with HepaRG Serum-Free Incudtion Media. Cells were exposed to each test chemical in duplicate and maintained in CO2 incubators for another 48 hours. Chemical plates were thawed to room temperature and 200x concentrations of treatment groups were prepared. 8-point conentration-reponse curves were made with the highest exposure at 100 uM, followed by half-log dilutions, all in 0.5% DMSO. Each test plate contained variouse controls, induction positive controls (1mM phenobarbital), cytotoxicity positive controls ([…] aflatoxin B1), vehicle controls (0.5% DMSO), and total lysis controls (0.5% DMSO). Cell morphology images were taken using an Essen IncuCyte FLR automated microscope, with six 96-well plates imaged in about 24 minutes. Images were captured and exported and JPEG files. Spent culture media was transfered to black-well plates for the LDH assay, and remaining media was sorted at -80 C for later use. Cells were treated with RLT buffer and frozen until shipped for gene expression analysis. Total RNA was isolated from the cell suspension in 75 uL of Buffer RLT (Qiagen, Germantown, MD 20874) by Quintiles/Expression Analysis (Durham, NC) using a custom isolation procedure. Total RNA from each plate well was transferred to a preamplification plate. Fluidigm's 96.96 Dynamic ArrayTM (Fluidigm, Amsterdam, the Netherlands) technology was used for gene expression analyses by quantitative reverse transcription polymerase chain reaction (qRT-PCR, performed by Quintiles/Expression Analysis, Durham, NC)89. Standard TaqManTM Assays (Applied Biosystems/ThermoFisher Scientific, Foster City, CA) were used to assess the expression of 93 genes selected based on their selectivity and sensitivity to important hepatic receptors known to be modulated by environmental chemicals; importance in human hepatocyte functionality; and hepatotoxicity. […]
Turning to `COC(=O)c1ccccc1N`, the compound was called inactive.
The same measure, in the same setting: the same measure for `CC(C)(O)c1cnn2c(-c3ccc(F)c(-c4c(F)cccc4C#N)c3)cnc2n1`: “inactive”; for `CCCCCCCCCCCCCN1CC(C)OC(C)C1` (stereo not given): “inactive”.
Same read-out and setting: the same measure for `CC(O)CCO` (stereo not given): “inactive”; for `[Cl-].[Cl-].[Hg+2]`: “inactive”; for `Cc1cccc(N)c1N`: “inactive”.
Still for that read-out and setting: as for `Nc1ccc(Oc2ccc(N)cc2)cc1`, the entry is “inactive”; as for `ClC1=C(Cl)C2(Cl)C3C(Cl)C=CC3C1(Cl)C2(Cl)Cl` (stereo not given), “inactive”.
As to `O=P(OCCCl)(OCCCl)OCCCl`, the compound was called inactive.
For the compound `CO[C@@H]1[C@H](OC(=O)NC(=O)CCl)CC[C@]2(CO2)[C@H]1[C@@]1(C)O[C@@H]1CC=C(C)C`, the compound was classed as inactive.
For the compound `C[N+](C)(C)CC1CO1` (stereo not given), the call was inactive.
The same measure, in the same setting: the same measure for `C=CCc1ccc2c(c1)OCO2`: “inactive”; for `Clc1ccccc1Cl`: “inactive”; for `Oc1ccc2ccc3cccc4ccc1c2c34`: “inactive”.
As to `COP(=S)(OC)SCN1C(=O)c2ccccc2C1=O`, the result was inactive.
Same read-out and setting: the same measure for `CCCCC(CC)COC(=O)c1ccc(C(=O)OCC(CC)CCCC)c(C(=O)OCC(CC)CCCC)c1` (stereo not given): “inactive”; for `Cn1cc(-c2ccccc2)c(=O)c(-c2cccc(C(F)(F)F)c2)c1`: “inactive”; for `Nc1ccc(Cc2ccc(N)cc2)cc1`: “inactive”.
The same measure, in the same setting: as for `CCOc1cccc(C2(N3CCN(c4ccccc4)CC3)CCC(C)CC2)c1` (stereo not given), the entry is “inactive”.
For `Clc1ccc(C(c2ccc(Cl)cc2)C(Cl)Cl)cc1`, the compound was called inactive.
Same read-out and setting: as for `O=[N+]([O-])C(Br)(CO)CO`, the entry is “inactive”.
Take `O=C(N[C@H](c1ccccc1)[C@@H]1CN2CCC1CC2)c1c(Cl)ccc(C(F)(F)F)c1Cl`: the AC50 was 64.9 µM (active).
Consider `c1ccc(NNc2ccccc2)cc1`, for which the outcome was inactive.
On the same count and under the same terms, the same measure for `CC(C)(C)OOC(=O)c1ccccc1`: “inactive”; for `N#CC(Br)Br`: “inactive”; for `COC(=O)Nc1nc2ccccc2[nH]1`: “inactive”.
Still for that read-out and setting: as for `CN(C)c1ccc(C(=O)c2ccc(N(C)C)cc2)cc1`, the entry is “inactive”; as for `CCN(CC)N=O`, “inactive”; as for `Brc1ccc(Oc2ccccc2)cc1`, “inactive”.
On the same count and under the same terms, as for `CCC(C)c1ccc(O)cc1` (stereo not given), the entry is “inactive”; as for `C1=Cc2cccc3cccc1c23`, “inactive”.
`OCCCl`: the compound was classed as inactive.
On the same count and under the same terms, the same measure for `O=Cc1ccco1`: “inactive”; for `Cc1cc(N=Nc2ccccc2C)ccc1N`: “inactive”; for `O=C1CCCO1`: “inactive”.
The same measure, in the same setting: as for `CC(C)N(Cc1ccccc1)C(=O)C(C)(C)C`, the entry is “inactive”.
As to `OCCCBr`, the result was inactive.
Same read-out and setting: the same measure for `Oc1ccccc1Cl`: “inactive”.
On the same count and under the same terms, the same measure for `CNC(=O)Oc1cccc2c1OC(C)(C)C2`: “inactive”.
On the same count and under the same terms, as for `N#CC(Br)(Br)C(N)=O`, the entry is “inactive”.

Usually AC50 stands for the concentration giving half of the maximal activity seen.
